Inconclusive results are not listed. The source made the active and inactive calls. Unless noted, the call rests on the fitted dose curve; in most records, active means well fitted curve in the direction sought with a large enough effect in the repeat runs; inconclusive means weak or mixed curves; inactive means no such curve, though single readings can be large; an effect the other way counts as inactive or inconclusive.
What was measured:
[1] = qHTS assay to identify small molecule agonists of the peroxisome proliferator-activated receptor delta (PPARd) signaling pathway - cell viability counter screen (AID 743211); further: nearly all actives have a fitted effect of over 55% in size
In short: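 PPARd-bla HEK293H cells (UAS-beta-lactamase reporter) were treated with compounds for 17 h at 37 C. Viability was then read in the same wells by CellTiter-Glo luminescence after 30 min at room temperature.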

[2] = molecular target: Peroxisome proliferator-activated receptor delta (Homo sapiens) (UniProt Q03181); assay: qHTS assay to identify small molecule agonists of the peroxisome proliferator-activated receptor delta (PPARd) signaling pathway (AID 743212; calls by dose curve)
In short: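 Beta-lactamase reporter read by fluorescence (LiveBLAzer B/G FRET, 2 h, room temperature). Test agents, in DMSO, incubated at 37 C with PPARd-bla HEK293H cells.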

[3] = qHTS assay to identify small molecule antagonists of the peroxisome proliferator-activated receptor delta (PPARd) signaling pathway - cell viability counter screen (AID 743213); further: nearly all actives have a fitted effect of over 50% in size
In short: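 HEK293H cells with the PPARd UAS-bla reporter, co-treated 17 h at 37 C with compounds and L165041 (300 nM final), were lysed with CellTiter-Glo. Luminescence indicated viable cell content.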

[4] = molecular target: Peroxisome proliferator-activated receptor delta (Homo sapiens) (UniProt Q03181); assay: qHTS assay to identify small molecule antagonists of the peroxisome proliferator-activated receptor delta (PPARd) signaling pathway (AID 743215; active means well fitted inhibition curve with a large enough effect in the signal ratio in the repeat runs, not every such curve was filed as active; the % refers to the signal ratio;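 further: cells stimulated with agonist L165041 at 300 nM final during compound exposure; series mostly up to about 62 µM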)
In short: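 Agonist L165041 (300 nM final) added with compound to PPARd-bla HEK293H UAS-bla reporter cells; 17 h incubation at 37 C. Read-out: LiveBLAzer FRET substrate, 2 h at room temperature, fluorescence intensity.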

[5] = molecular target: Bile acid receptor (Homo sapiens) (UniProt Q96RI1); assay: qHTS assay to identify small molecule antagonists of the farnesoid-X-receptor (FXR) signaling pathway (AID 743217; active means well fitted inhibition curve with a large enough effect in the signal ratio in the repeat runs, not every such curve was filed as active; the % refers to the signal ratio)
In short: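 Antagonist mode: chenodeoxycholic acid at 50 uM final stimulates a UAS-driven beta-lactamase reporter in HEK 293T FXR-bla cells during 16 h, 37C compound exposure. Read-out is FRET substrate fluorescence after 2 h at room temperature.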

[6] = qHTS assay to identify small molecule agonists of the farnesoid-X-receptor (FXR) signaling pathway - cell viability counter screen (AID 743218); further: nearly all actives have a fitted effect of over 45% in size
In short: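 Viability counter screen in the same wells: CellTiter-Glo luminescence, 30 min room-temperature incubation, measured after the beta-lactamase read. Cells were GeneBLAzer FXR-UAS-bla HEK 293T, compound-treated 16 h at 37C.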

[7] = molecular target: Bile acid receptor (Homo sapiens) (UniProt Q96RI1); assay: qHTS assay to identify small molecule agonists of the farnesoid-X-receptor (FXR) signaling pathway (AID 743220; active means well fitted activation curve with a large enough effect in the signal ratio in the repeat runs, not every such curve was filed as active; the % refers to the signal ratio)
In short: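 FXR-UAS-bla HEK 293T cells carrying a UAS-driven beta-lactamase reporter were plated for 5 h at 37C/5% CO2, then exposed to DMSO-dissolved Tox21 10K compounds for 16 h at 37C. A LiveBLAzer B/G FRET substrate was loaded for 2 h at room temperature before fluorescence reading.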

[8] = qHTS assay to identify small molecule antagonists of the farnesoid-X-receptor (FXR) signaling pathway - cell viability counter screen (AID 743221; active means well fitted cell-killing curve with a large enough effect in the repeat runs, not every such curve was filed as active; further: nearly all actives have a fitted effect of over 50% in size)
In short: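 FXR-UAS-bla HEK 293T cells were treated with test compounds plus chenodeoxycholic acid (50 uM final) for 16 h at 37 C. Cell viability in the same wells was then read as CellTiter-Glo luminescence after 30 min at room temperature.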

[9] = molecular target: Vitamin D3 receptor (Homo sapiens) (UniProt P11473); assay: qHTS assay to identify small molecule agonists of the vitamin D receptor (VDR) signaling pathway (AID 743222; calls by dose curve)
In short: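 Agonist mode, beta-lactamase reporter: fluorescence from LiveBLAzer B/G FRET substrate (2 h, room temperature) read after 16 h compound treatment at 37 C of VDR-bla cells, which were pre-incubated 4 h after seeding.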

[10] = molecular target: Vitamin D3 receptor (Homo sapiens) (UniProt P11473); assay: qHTS assay to identify small molecule antagonists of the vitamin D receptor (VDR) signaling pathway (AID 743223; active means well fitted inhibition curve with a large enough effect in the signal ratio in the repeat runs, not every such curve was filed as active; the % refers to the signal ratio)
In short: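 VDR-bla cells were plated, incubated 4 h at 37C, then given compound and 1alpha,25-dihydroxyvitamin D3 (3 nM final). After 16 h at 37C, LiveBLAzer B/G FRET substrate was added for 2 h at room temperature and fluorescence read.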

Measured: Potency

Sequence of Peroxisome proliferator-activated receptor delta (Homo sapiens) (Q03181 whole entry, looked up): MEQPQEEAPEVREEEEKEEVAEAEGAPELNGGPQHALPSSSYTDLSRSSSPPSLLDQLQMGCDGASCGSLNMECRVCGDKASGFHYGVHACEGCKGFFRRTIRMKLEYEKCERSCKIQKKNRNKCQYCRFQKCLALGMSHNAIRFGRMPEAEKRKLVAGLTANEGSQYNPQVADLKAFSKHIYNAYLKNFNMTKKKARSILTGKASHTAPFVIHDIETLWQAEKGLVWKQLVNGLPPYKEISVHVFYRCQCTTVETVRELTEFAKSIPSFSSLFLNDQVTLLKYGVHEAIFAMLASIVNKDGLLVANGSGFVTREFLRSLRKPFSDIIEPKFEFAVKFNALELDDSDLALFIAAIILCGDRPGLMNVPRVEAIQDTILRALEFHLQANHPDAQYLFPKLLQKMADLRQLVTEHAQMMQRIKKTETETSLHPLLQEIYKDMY
Sequence of Bile acid receptor (Homo sapiens) (Q96RI1 whole entry, looked up): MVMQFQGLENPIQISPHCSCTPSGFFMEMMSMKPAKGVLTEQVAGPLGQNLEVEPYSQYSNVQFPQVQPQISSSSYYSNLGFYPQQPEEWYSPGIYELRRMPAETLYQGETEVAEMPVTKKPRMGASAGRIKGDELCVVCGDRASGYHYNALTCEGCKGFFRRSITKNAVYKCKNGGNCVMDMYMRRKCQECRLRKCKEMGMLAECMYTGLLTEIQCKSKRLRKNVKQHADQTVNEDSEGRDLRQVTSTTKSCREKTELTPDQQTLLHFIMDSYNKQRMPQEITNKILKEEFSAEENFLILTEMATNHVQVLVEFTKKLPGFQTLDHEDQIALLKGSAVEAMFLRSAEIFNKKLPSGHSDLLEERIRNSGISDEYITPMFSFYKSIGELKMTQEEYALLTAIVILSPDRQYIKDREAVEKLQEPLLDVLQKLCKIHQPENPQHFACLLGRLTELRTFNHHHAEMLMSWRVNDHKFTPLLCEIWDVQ
Sequence of Vitamin D3 receptor (Homo sapiens) (P11473 whole entry, looked up): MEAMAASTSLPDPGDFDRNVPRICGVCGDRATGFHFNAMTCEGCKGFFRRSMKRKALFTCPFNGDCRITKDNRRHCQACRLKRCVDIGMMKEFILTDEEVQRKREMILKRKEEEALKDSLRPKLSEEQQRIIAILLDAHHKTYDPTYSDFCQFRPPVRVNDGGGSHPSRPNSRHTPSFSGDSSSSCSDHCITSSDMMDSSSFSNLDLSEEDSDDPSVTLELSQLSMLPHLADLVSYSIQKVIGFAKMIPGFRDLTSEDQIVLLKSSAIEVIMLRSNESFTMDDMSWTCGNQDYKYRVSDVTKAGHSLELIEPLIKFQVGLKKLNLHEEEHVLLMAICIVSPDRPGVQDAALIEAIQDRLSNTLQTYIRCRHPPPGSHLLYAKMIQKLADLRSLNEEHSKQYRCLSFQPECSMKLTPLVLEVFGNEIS

Nc1ccc(Cc2ccc(N)cc2)cc1
inactive: all assays above

C=C(C)CCl
not listed: [8]
inactive: all other assays above

CCN(CC)CCO
inactive: [1] | [2] | [3] | [4] | [6] | [8]

CC(C)NC(=O)N1CC(=O)N(c2cc(Cl)cc(Cl)c2)C1=O
inactive: [1] | [2] | [3] | [4] | [6] | [8]

CCC12COCN1COC2
not listed: [5] | [7]
inactive: all other assays above

COC(=O)NC(=S)Nc1ccccc1NC(=S)NC(=O)OC
not listed: [8]
inactive: all other assays above

O=[N+]([O-])c1ccccc1
inactive: [1] | [2] | [3] | [4] | [6]

Clc1ccccc1Cl
inactive: all assays above

COP(N)(=O)SC (stereo not given)
inactive: all assays above

CN=C=S
not listed: [8]
inactive: all other assays above

O=c1[nH]c2ccccc2c(=O)o1
not listed: [8]
inactive: all other assays above

Nc1c(Cl)c(Cl)nc(C(=O)O)c1Cl
inactive: [1] | [2] | [3] | [4] | [6]

CCCN(CCC)c1c([N+](=O)[O-])cc(C(F)(F)F)cc1[N+](=O)[O-]
inactive: all assays above

CC(C)OC(=O)Nc1cccc(Cl)c1
not listed: [8]
inactive: all other assays above

C=CCO
inactive: [1] | [2] | [3] | [4] | [6] | [8]

C1CC2OC2CC1C1CO1 (stereo not given)
inactive: all assays above

O=S(=O)(c1ccc(Cl)cc1)c1cc(Cl)c(Cl)cc1Cl
inactive: all assays above

O=S(=O)(c1ccc(O)cc1)c1ccc(O)cc1
not listed: [8]
inactive: all other assays above

CCCCN(CC)C(=O)SCCC
inactive: all assays above

Cc1ccc([N+](=O)[O-])cc1C
not listed: [8]
inactive: all other assays above

ClCc1cccnc1
inactive: all assays above

CCCC1COC(Cn2cncn2)(c2ccc(Cl)cc2Cl)O1 (stereo not given)
inactive: all assays above

NCCc1ccc(O)cc1
inactive: [1] | [2] | [3] | [4] | [6] | [8]

Reference: PubChem BioAssay (Tox21)
